Data reported in the OligoGym collection.

biological target: ZNF20; assay: pooled miR-30 sensor sort-seq; sequence = guide strand; settings: shRNA
Note: reference of the scale not given here.

| Sequence | sensor-assay potency score (higher = more potent) |
| --- | --- |
| TACCACAGTGCTTACATTCATA | -0.662 |
| TATTAAGAGATGAATGACCCGT | -0.0204 |
| TAGTGCAAGCTTTATCATGTGA | -0.356 |
| TTCTATATGGATTCTCTCCATA | -1.01 |
| TAAGACTTAGATTTCTCCTGGG | 0.935 |
| TTGTATTACGAAACCATCCAAG | -0.687 |
| TTCAATGTTCTGAACTTTCCAT | -0.266 |
| TTTCTGTACATTCTTTACCATC | -1.72 |
| TGAAGTTGTGAAGCACATCTAA | -0.501 |
| TTTCTCTTTAGTGCAAGCTTTA | -0.882 |
| TTTCTCTCCACTGTGCGTCCTT | -0.157 |
| TTTCACATGGTGTTATTCCAGG | -0.755 |

biological target: ZNF213; assay: as above; settings: shRNA

| Sequence | sensor-assay potency score (higher = more potent) |
| --- | --- |
| TCGGGTTCCGCCTCCTCCGAGG | -1.19 |
| TAATACTCTTCTGTTGCCCTTT | 0.353 |
| TTCGGAATCCCTGCCATCCTCA | -0.738 |
| TGTAGGTCCTCCACCAAGGCGA | -0.787 |
| TGTCTGGCCTGGCACCACCGGC | -1.68 |
| TTTCACTGGCTGCTTCTGTAGG | -0.917 |
| TTGAGCCCAAAACCCAGGGTGG | -1.3 |
| TCACTTTGGCCTTTGAGCCCAA | -0.58 |
| TTCTGTAGGTCCTCCACCAAGG | -1.39 |
| TTTGAGCCCAAAACCCAGGGTG | -0.556 |
| ATCCCTGCCATCCTCATGCTGG | -1.09 |
| TCACTGGCTGCTTCTGTAGGTC | -0.833 |
